This note sets out measurements from PubChem BioAssay (NCI).

SMILES strings stand for the structures. About 83,000 compounds went through this panel and 20% of them were active in at least one assay; those are over-represented in the sample as a whole.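 Assay: single dose, 48 h. Readout: percent growth (0 = no net growth; negative = cell death). Active: <10.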 Values without a mark were called inactive. Activity calls are given as the source filed them.

Test systems include NCI-H23 lung; NCI-H226 lung; NCI-H322M lung; HOP-62 NSCLC; NCI-H460 lung; HOP-92 NSCLC; NCI-H522 lung; A549/ATCC NSCLC; 786-0 renal; COLO 205 colon.
What all share (assay): NCI-60 one-dose screen, 48 h (100 = growth as untreated, 0 = no growth, -100 = all killed)
Holding throughout (settings): 10 µM unless noted

Regarding `Cc1nc2sccn2c1-c1cn2ccsc2n1`, the growth with NCI-H23 lung is 60.2%; in the assay with NCI-H226 lung, 84.3%; in the assay with NCI-H322M lung, 82.7%; with HOP-62 NSCLC it was 90.7%; in the assay with NCI-H460 lung, 65.9%; with HOP-92 NSCLC, 69.6%. Moreover, the growth is 89.2% in the assay on NCI-H522 lung, 98.9% with A549/ATCC NSCLC, 95.8% in the assay with 786-0 renal and 87.2% in the assay on COLO 205 colon.
With `COc1ccc(/C=C/c2nc(Nc3cccc(NC(C)=O)c3)c3ccccc3n2)cc1`, the growth with NCI-H23 lung is 87.6%; in the assay with NCI-H226 lung it was 82.3%; in the assay with NCI-H322M lung, 45.5%; with HOP-62 NSCLC, 82.1%; in the assay with NCI-H460 lung, 84.3%; in the assay on HOP-92 NSCLC it was 69.4%. For the same compound, the growth in the assay on NCI-H522 lung was 75.9%; in the assay on A549/ATCC NSCLC it was 55.4%; in the assay with 786-0 renal, 88.9%; in the assay with COLO 205 colon it was 105%.
Take `Cc1cc(Cl)nc(N(CCNc2ccnc3cc(Cl)ccc23)Cc2ccccn2)n1`: the growth was 56.2% in the assay on NCI-H23 lung; 79.5% with NCI-H226 lung; 63.6% in the assay with NCI-H322M lung; 72.5% with HOP-62 NSCLC; 50.9% with NCI-H460 lung; 38% in the assay on HOP-92 NSCLC. For the same compound, the growth was 54.1% in the assay with NCI-H522 lung, 63.3% in the assay with A549/ATCC NSCLC, 38.7% in the assay with 786-0 renal and 57.5% in the assay on COLO 205 colon.
Consider `Oc1ccc(C2c3ccccc3Oc3ccccc32)c2cccnc12`, for which the growth in the assay with NCI-H23 lung is 30.3%; in the assay with NCI-H226 lung, 4.5% (active); in the assay with NCI-H322M lung, 24.3%; with HOP-62 NSCLC, 19.8%; in the assay on NCI-H460 lung, 2.23% (active); with HOP-92 NSCLC, 43.1%. Also, the growth in the assay on NCI-H522 lung was 25%; with A549/ATCC NSCLC, 12.2%; in the assay on 786-0 renal, -18.4% (active); in the assay with COLO 205 colon it was 34.8%.
As for `C=C1C(=O)O[C@H]2[C@H]1CC/C(CNC(=O)/C=C/c1cccc(OC)c1)=C\CC[C@@]1(C)O[C@@H]21`, the growth is 64.4% in the assay with NCI-H23 lung; 73.6% with NCI-H226 lung; 72.6% in the assay on NCI-H322M lung; 68.7% in the assay with HOP-62 NSCLC; 76% with NCI-H460 lung; -31.7% (active) in the assay with HOP-92 NSCLC. In addition, the growth with NCI-H522 lung was -69.4% (active); in the assay on A549/ATCC NSCLC, 47.2%; with 786-0 renal, -59.2% (active); in the assay on COLO 205 colon, -56.5% (active).
`Cc1nn(-c2ccccc2)c(Cl)c1/C=N\N=c1/sc2ccccc2n1C`: the growth in the assay with NCI-H23 lung was 100%; in the assay on NCI-H226 lung, 105%; in the assay on NCI-H322M lung, 97.5%; in the assay on HOP-62 NSCLC, 93.1%; with NCI-H460 lung, 107%; in the assay on HOP-92 NSCLC it was 84.5%. Also, the growth is 97.7% with NCI-H522 lung, 85.1% with A549/ATCC NSCLC, 92.6% with 786-0 renal and 109% with COLO 205 colon.
As to `CCNc1nc2ccc(Nc3ccnc4cc(Cl)ccc34)cc2[nH]1`, the growth is 89.6% in the assay with NCI-H23 lung; 94.8% in the assay on NCI-H226 lung; 97.5% in the assay on NCI-H322M lung; 94.7% in the assay on HOP-62 NSCLC; 85.9% with NCI-H460 lung; 61% with HOP-92 NSCLC. Besides, the growth with NCI-H522 lung was 98.3%; in the assay on A549/ATCC NSCLC, 90.8%; in the assay on 786-0 renal it was 72.2%; in the assay with COLO 205 colon it was 61.2%.
As to `O=C1c2ccc3c4c(ccc(c24)C(=O)N1CCCNCc1ccccc1Cl)C(=O)N(CCCNCc1ccccc1Cl)C3=O`, the growth was -51.9% (active) with NCI-H23 lung; -57.1% (active) with NCI-H226 lung; -66.2% (active) in the assay on NCI-H322M lung; -19.8% (active) in the assay on HOP-62 NSCLC; -52.1% (active) with NCI-H460 lung; -7.21% (active) in the assay with HOP-92 NSCLC. In addition, the growth was -83.1% (active) in the assay with NCI-H522 lung, -84.1% (active) in the assay on A549/ATCC NSCLC, -32.8% (active) with 786-0 renal and -15.9% (active) in the assay on COLO 205 colon.
`OCc1cnccc1NCCCCOc1ccc(Oc2ccccc2)cc1`: the growth in the assay on NCI-H23 lung is 46.6%; in the assay on NCI-H226 lung it was 70.1%; with NCI-H322M lung it was 94.7%; in the assay on HOP-62 NSCLC, 72.1%; with NCI-H460 lung it was 69.6%; in the assay with HOP-92 NSCLC it was 43%. Further, the growth with NCI-H522 lung was 62.9%; in the assay with A549/ATCC NSCLC, 78.3%; in the assay on 786-0 renal, 56.8%; in the assay on COLO 205 colon, -10.4% (active).
With `O=C1c2ccc3c4c(ccc(c24)C(=O)N1CCCNCc1ccccc1)C(=O)N(CCCNCc1ccccc1)C3=O`, the growth in the assay on NCI-H23 lung was -72.9% (active); in the assay with NCI-H226 lung, -54.1% (active); with NCI-H322M lung it was -37.8% (active); in the assay on HOP-62 NSCLC, -38.5% (active); in the assay with NCI-H460 lung, -73.1% (active); in the assay on HOP-92 NSCLC it was -12.5% (active). Also, the growth in the assay with NCI-H522 lung is -91.2% (active); in the assay on A549/ATCC NSCLC, -91.1% (active); in the assay on 786-0 renal it was -46.3% (active); in the assay on COLO 205 colon, -43.3% (active).
For `COc1cc(C=O)ccc1OC1OC(COC(C)=O)C(OC(C)=O)C(OC(C)=O)C1OC(C)=O` (stereo not given), the growth is 102% in the assay on NCI-H23 lung; 93.8% in the assay with NCI-H226 lung; 120% in the assay on NCI-H322M lung; 94% in the assay on HOP-62 NSCLC; 104% in the assay on NCI-H460 lung; 88.7% with HOP-92 NSCLC. The growth in the assay on NCI-H522 lung was 104%; in the assay with A549/ATCC NSCLC, 94.8%; in the assay with 786-0 renal, 105%; in the assay on COLO 205 colon it was 98.7%.
For `NC(=S)N1N=C(c2ccccc2)CC1c1cn(-c2ccccc2)nc1-c1ccc(OCc2ccccc2)cc1` (stereo not given), the growth with NCI-H23 lung was 104%; in the assay with NCI-H226 lung, 98.4%; in the assay with NCI-H322M lung it was 94.9%; in the assay on HOP-62 NSCLC, 101%; in the assay on NCI-H460 lung, 106%; with HOP-92 NSCLC, 80%. Further, the growth in the assay with NCI-H522 lung is 83.5%; in the assay on A549/ATCC NSCLC it was 91.7%; with 786-0 renal it was 98.4%; with COLO 205 colon, 115%.
In the case of `COC(=O)C1=C(C(=O)ON)[C@@H]2C=C[C@@]1([C@@H](Cc1ccccc1)Nc1ccccc1)O2`, the growth is 90.6% in the assay on NCI-H23 lung; 105% in the assay with NCI-H226 lung; 99.5% with NCI-H322M lung; 102% with HOP-62 NSCLC; 107% in the assay on NCI-H460 lung; 63.1% with HOP-92 NSCLC. The growth in the assay on NCI-H522 lung was -74.7% (active); in the assay on A549/ATCC NSCLC, 92.9%; with 786-0 renal, 101%; in the assay with COLO 205 colon, -67% (active).
